# High-throughput results from PubChem.
# The list is not random: actives were taken first. Their share in the collection is about 5.5%.
# a7 integrin act – activates integrin-mediated alleviation for muscular dystrophy; AID 624291; Potency, µM (doses to about 38.3 µM), for the others: top-dose activation, most hits filed as activators; 350,000 compounds, 0.064% hits; alpha7betagal myoblasts, beta-gal FDG fluorescence, 48 h;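 further: 100% = response of the positive control SU9516; nearly all actives have a fitted effect of over 60% in size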
#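 Alpha7betagal+/- myoblasts (passage 13) were plated 16-24 hr, then exposed to compounds (1:260 dilution of DMSO stock) for 48 hours at 37C. After MPER lysis, β-galactosidase reporter activity was read as FDG fluorescence (ex 480/em 540) after 30 minutes.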
# Chronic BCR inh – inhibitors of chronic active B-cell receptor signaling; ABC-DLBCL IkBa-CBG/CBR reporter, luminescence ratio, 4 h; Potency, µM (series often up to 46.1 µM), inactives show at the top dose activity change, negative = inhibition, actives largely listed as inhibitors; AID 493014; 340,000 compounds, 0.05% hits; active means well fitted inhibition curve with a large enough effect in the signal ratio, with a control signal flat, not every such curve was filed as active; inconclusive means small, poorly fitted or top-dose-only effect, or effect the other way, or a change in a side signal; the % refers to the signal ratio;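 further: plate controls were basal doxycycline-induced cells for no effect and cells given 10 µM MG132 for full effect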
#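 Concentration-response series (up to 46 uM) were applied to TMD8 dual-reporter cells for 4 h at 37C with doxycycline. Green/red ratio, after filter-overlap correction, defined %Activity; red signal alone was normalised to basal cells and zero luminescence.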
# Gal4-VP16 FLuc – counter-screen for ROR gamma inhibitors: Gal4-VP16 reporter; Potency, µM (highest dose often 53.6 µM), for inactives: at the top dose activity, negative = inhibition, hits mostly inhibitors; 310,000 compounds, 3.5% hits; AID 2546; Drosophila S2 Gal4-VP16 UAS-luciferase, luminescence, 20 h;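 further: Gal4-VP16 expression switched on by copper sulfate through the metallothionein promoter; on the % scale 0 is the no-effect control and ±100 the full control effect; nearly all actives have a fitted effect of over 50% in size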
# Mito fusion yeast – blocks mitochondrial division or promotes mitochondrial fusion. S. cerevisiae fusion-defective mutant growth rescue, CellTiterGlo 48 h. Potency, µM (series often up to 46.1 µM), without a hit: at the top dose growth rescue (activation), usual class: activators. 320,000 compounds, 0.23% hits; further: % of control where 0% means no effect; nearly all actives have a fitted effect of over 45% in size
#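 Read-out: ATP-based luminescence (CellTiterGlo, 10 min ambient) reporting growth of fusion-defective ts yeast after 48 hours at 37C on glycerol/ethanol YPEG medium in the presence of compound.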
# RORgamma inh – ROR gamma (mouse) transcription inhibition. P51450. AID 2551. Drosophila S2 Gal4-RORgamma UAS-luciferase reporter, 20 h. Potency, µM (highest dose often 53.6 µM), for inactives: at the highest dose activity change, negative = inhibition, hits mostly inhibitors. 310,000 compounds, 5.4% hits; further: on the % scale 0 is the no-effect control and ±100 the full control effect; nearly all actives have a fitted effect of over 60% in size
# Target sequence (P51450 whole entry, looked up, the tested form may be a part): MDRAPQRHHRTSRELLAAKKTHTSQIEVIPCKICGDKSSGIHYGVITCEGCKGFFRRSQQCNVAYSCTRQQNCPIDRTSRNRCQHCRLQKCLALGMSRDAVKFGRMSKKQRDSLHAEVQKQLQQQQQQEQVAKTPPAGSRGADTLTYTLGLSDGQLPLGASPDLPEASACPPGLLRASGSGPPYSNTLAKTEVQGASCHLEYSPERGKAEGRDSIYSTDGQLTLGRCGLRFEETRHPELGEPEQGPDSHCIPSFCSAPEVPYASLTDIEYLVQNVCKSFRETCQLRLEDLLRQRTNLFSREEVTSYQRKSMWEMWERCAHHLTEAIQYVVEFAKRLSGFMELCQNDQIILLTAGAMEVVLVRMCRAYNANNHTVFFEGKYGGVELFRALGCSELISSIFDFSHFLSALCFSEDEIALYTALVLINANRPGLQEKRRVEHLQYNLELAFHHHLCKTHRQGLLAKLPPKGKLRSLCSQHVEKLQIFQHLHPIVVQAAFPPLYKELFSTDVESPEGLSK
#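 Luminescence from a UAS-regulated Photinus luciferase reporter in stably transfected Drosophila Schneider cells is measured; decreased signal marks ROR gamma inhibition. Fusion expression is induced by 700 uM copper sulfate for 20 hr.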
# uPA surface inh – inhibitors of cell surface uPA generation; cell surface uPA generation assay, qHTS; Potency, µM (series often up to 38.3 µM), for inactives: at the highest dose activity change, negative = inhibition, hits mostly inhibitors; 330,000 compounds, 0.31% hits; AID 540303; active means well fitted inhibition curve with a large enough effect; inconclusive means small, poorly fitted or top-dose-only effect; inactive means no such curve, though single readings can be large or run the other way; tested in mouse RAW 264.7 cells; further: on the % scale 0 is the no-effect control and ±100 the full control effect; nearly all actives have a fitted effect of over 55% in size
# Numbers without * were called inactive; ? = inconclusive; nt = no result given; [ ] = remark or other dose. Unless noted, the call rests on the fitted dose curve; in most records, active means well fitted curve in the direction sought with a large enough effect; inconclusive means small, poorly fitted or top-dose-only effect, or another doubt; inactive means no such curve, though single readings can be large; an effect the other way counts as inactive or inconclusive. Potency means the concentration at half of the fitted maximal effect.
SMILES,a7 integrin act,Chronic BCR inh,Gal4-VP16 FLuc,Mito fusion yeast,RORgamma inh,uPA surface inh
O=C1NC(=O)[C@@]2(CCOc3ccc(F)cc32)N1,nt,nt,-4.7%,nt,4.1%,nt
O=c1c(-c2cc(F)cc(F)c2)nc2cnc(N3CCNCC3)nc2n1Cc1ccc(F)cc1,nt,nt,4.47µM*,nt,3.16µM*,nt
O=[N+]([O-])c1c(Nc2ccccc2O)cc(Cl)c2nonc12,-19.3%,?,2.82µM*,-13.5%,3.55µM*,-8.1%
COc1cccc(Nc2nc3ccccc3n2C(C)C)c1,-3.8%,1.1%,-20.1%,-3.4%,-36.1%,-10.4%
CC1=NN(C(N)=S)C(=O)C1N=Nc1ccc(C)cc1C (stereo not given),nt,6.9%,1.12µM*,7.0%,0.501µM*,nt
Cc1nnc(SCC2=C(C(=O)O)N3C(=O)[C@@H](NC(=O)Cn4cnnn4)[C@@H]3SC2)s1,nt,nt,-10.4%[17 µM],nt,-4.5%[16.9 µM],nt
CCOc1ccccc1N1CCN(Cc2cnc(-c3ccccc3)[nH]2)CC1,-17.2%,-24.5%,9.3%,-4.8%,2.4%,3.2%
CCC(C)C1NC(=O)C(CCNCS(=O)(=O)O)NC(=O)C(NC(=O)C(CCNCS(=O)(=O)O)NC(=O)C(NC(=O)C(CCNCS(=O)(=O)O)NC(=O)CCCCC(C)C)C(C)O)CCNC(=O)C(C(C)O)NC(=O)C(CCNCS(=O)(=O)O)NC(=O)C(CCNCS(=O)(=O)O)NC(=O)C(C(C)CC)NC1=O (stereo not given),nt,nt,-25.8%,nt,?,nt
COc1ccc(C(=O)Nc2ccc(N3CCN(C)CC3)cc2)cc1[N+](=O)[O-],-8.7%,4.8%,3.1%,-15.6%,0.6%,-1.1%
c1ccc2c(c1)CCC[C@H]2Nc1nc2ccccc2[nH]1,nt,nt,nt,-9.6%,nt,nt
COc1ccc2c(c1)Cc1sc(NC(=O)c3cccs3)nc1-2,12.8%,?,?,7.7%,7.94µM*,-9.9%
CCNC(=S)Nc1ccc(N2CCCCC2)cc1,?,0.3%,-68.1%,4.5%,12.6µM*,nt
CN(C)c1ccc(/C=N/NC(=O)c2ccccc2)cc1,0.0%,?,-23.7%,-1.1%,?,-17.5%
CC(C)C[C@H](NC(=O)c1nc[nH]c1C(=O)N[C@@H](CCCCNC(=O)OC(C)(C)C)C(=O)OC(C)(C)C)C(=O)OCc1ccccc1,-34.0%,8.1%,?,-1.5%,7.08µM*,?
O=C(NNc1nc2cc3c(cc2s1)OCO3)c1cccc(F)c1,-14.3%,?,?,-3.3%,4.47µM*,2.4%
Nc1nc2c(ncn2C2OC(CO)CC2O)c(=O)[nH]1 (stereo not given),nt,nt,?,nt,20µM*,nt
Cc1cccc(/C=N/NC(=O)c2cc(Br)ccc2OCc2ccccc2)n1,-60.5%,?,-24.4%,-8.6%,?,-6.9%
C=CCN1C(=O)/C(=c2\sc3nc(=O)c(Cc4ccccc4)nn3c2=O)c2ccccc21,-1.8%,8.7%,?,-2.6%,11.2µM*,-4.7%
C=CCN1CCN(c2nc3ccccc3nc2C#N)CC1,nt,nt,1.4%,nt,-2.4%,nt
CCCCCCCc1ccc(-c2ccc(O)cc2)nc1,-6.0%,?,?,-1.3%,?,4.2%
Cn1c(=O)c(C(=O)NNC(=O)c2ccccc2Cl)c(O)c2ccccc21,?,?,?,-6.6%,11.2µM*,0.0%
Cc1cc(N2CCN(c3nc(-c4ccc([N+](=O)[O-])cc4)cs3)CC2)c2ccccc2n1,-69.3%,4.7%,12.6µM*,-3.4%,10µM*,-11.2%
Cc1ccsc1/C=N\NC(=O)c1ccc2c(c1)OCO2,0.0%,?,?,-4.4%,7.08µM*,-9.0%
Cc1ccc(Cn2c(/C=C/c3ccco3)nc3ccccc32)cc1,-20.2%,4.1%,?,?,11.2µM*,16.9%
CC1(C)CC(C(=O)Nc2ccccc2)C(=O)O1 (stereo not given),9.2%,nt,nt,nt,nt,1.9%
SMILES,a7 integrin act,Chronic BCR inh,Gal4-VP16 FLuc,Mito fusion yeast,RORgamma inh,uPA surface inh
COc1cc2c(cc1OC)-c1cc(NC3CCCC3)nc(=O)n1CC2,-6.4%,15.8µM*,2.2%,-2.1%,?,-6.9%
CC(=O)c1c(COC(=O)c2ccncc2)nc2ccccc2[n+]1[O-],-14.9%,1.5%,?,-6.7%,11.2µM*,1.3%
CC(=O)C1C(=O)c2c(cccc2[N+](=O)[O-])C1=Nc1ccc(S(N)(=O)=O)cc1 (stereo not given),-15.2%,-0.5%,-0.2%,2.4%,-17.0%,2.3%
COc1ccc(/C=C/c2cc(-c3ccc(C)cc3)o[n+]2C)cc1,-45.8%,?,12.6µM*,-8.7%,?,-9.7%
Cc1ccc(NC(=S)NCCC2=CCCCC2)cc1,-11.4%,?,6.31µM*,0.6%,5.62µM*,-9.1%
Cc1cccc(CSCCNC(=O)Nc2ccccc2)c1,-13.0%,-2.3%,-2.4%,9.8%,-3.2%,-4.1%
COc1cc(OC)c([C@@H]2O[C@H](CO)[C@@H](O)[C@H](O)[C@H]2O)c(OC)c1,nt,nt,-3.6%,nt,21.4%,nt
Cc1ccc(CCC(=O)Nc2ccc(N(C)C)cc2)o1,3.2%,?,?,-1.1%,0.562µM*,?
c1ccc(C2C3=C(Nc4ncnn42)c2ccccc2CCC3)cc1 (stereo not given),20.3%[7.66 µM],?,?,-0.8%,10µM*,nt
Cc1csc(NC(=O)c2ccc(COc3ccccc3)o2)n1,12.6%,?,-16.7%,17.6%,-11.7%,-1.5%
CCc1cc2c(=O)n(CCC(C)C)c(=S)[nH]c2s1,9.4%,-1.1%,1.41µM*,18.8%,0.199µM*,2.6%
CCC[C@@H]1C[C@@H](C(=O)N[C@@H]([C@H]2O[C@H](SC)[C@H](O)[C@@H](O)[C@H]2O)[C@@H](C)O)N(C)C1,nt,nt,3.0%,nt,-12.1%,nt
O=C(CN(Cc1ccccc1Cl)S(=O)(=O)c1ccc(Cl)cc1)N/N=C/c1ccc(C(=O)O)cc1,0.0%,?,-10.2%,-1.2%,-11.1%,-4.4%
Cc1ccc(NC(=S)C2=C(O)c3sccc3N(C)S2(=O)=O)cc1,-15.1%,?,15.8µM*,3.9%,12.6µM*,-5.7%
CCNc1ccc(S(=O)(=O)NCCN(C)C)cc1[N+](=O)[O-],-26.5%,5.3%,16.5%,-5.0%,10.3%,8.2%
CC(C)n1c(SCC(=O)c2ccc(F)cc2)nc2c(sc3ccccc32)c1=O,nt,-19.9%,nt,nt,nt,nt
CCN(CC)CCN(C(=O)c1ccco1)c1nc2ccc(F)cc2s1,nt,-20.1%,nt,nt,nt,nt
CCN1CCc2c(sc(NC(=O)c3ccc(S(=O)(=O)N4CCCCCC4)cc3)c2C(=O)NC)C1,-51.9%,-16.0%,-6.5%,1.4%,-12.5%,-3.9%
COc1ccc(-c2nnc(-c3ccc(N)cc3)o2)cc1,8.5%,?,-25.7%,1.2%,7.9%,-5.0%
Cc1ccccc1NS(=O)(=O)c1cc2c(cc1C)N(C)CCO2,-7.2%,-8.8%,9.0%,4.9%,13.8%,-4.1%
